PubChem BioAssay
Active and inactive are the calls of the source.

Tests used:
Albumin (Bos taurus) = Albumin (Bos taurus) (UniProt P02769); experiment: compounds binding labelled BSA control protein – biochemical, small-molecule microarray, Alexa647 label, 635/667 nm fluorescence, artefact control for SMM control protein annotation, profiling panel (AID 1118); conditions: BSA-A647 binding, fluorescence 635 nm, higher = more signal;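 further: score merges 667 nm emission intensity and signal-to-noise per printed compound spot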
[1] = probe aXIP binding to arrayed compounds – biochemical, NeuroSMM set, 635/667 nm fluorescence, primary screen (AID 1119); conditions: small-molecule microarray, higher = more signal, called active from +8 up or from −8 down;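 further: probe is the protein aXip251-270 applied at 1 µg/mL to compound-printed slides; binding of probe to printed compounds measured as 667 nm fluorescence plus signal to noise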
[2] = probe aNOTCH3 binding on compound microarray – biochemical, small-molecule microarray, 635/667 nm fluorescence, primary screen (AID 1120); conditions: higher = more signal;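 further: probe is a biotin-tagged antibody raised against NOTCH3 rather than NOTCH3 protein; score merges spot fluorescence near 667 nm with spot signal to noise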
[3] = probe aNOTCH2 binding on compound microarray – biochemical, small-molecule microarray, 635/667 nm fluorescence, primary screen (AID 1121); conditions: higher = more signal;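 further: score merges feature fluorescence read at 667 nm with its signal to noise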
[4] = molecular target: Carbonic anhydrase 2 (Homo sapiens) (UniProt P00918); experiment: compounds binding carbonic anhydrase 2 – biochemical, small-molecule microarray, Alexa647-labelled CAII, profiling panel (AID 1122); conditions: CAII-A647 binding fluorescence, higher = more signal
[5] = COS7 lysate on small-molecule microarray, probe aHis, 635 nm (AID 1123); conditions: COS7 cell lysate, fluorescence, higher = more signal;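 further: z-score combines 667nm fluorescence intensity with signal-to-noise per printed compound spot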
[6] = probe aLAP1 signal on lysate-treated microarray – cell lysate, small-molecule microarray, COS7 lysate, primary screen (AID 1124); conditions: probe aLAP1, fluorescence, higher = more signal;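 further: lysate comes from COS7 cells expressing LAP1 and is applied at 0.3 µg/mL; score merges spot fluorescence near 667 nm with signal-to-noise over triplicate slides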
Sam68 (KHDRBS1) = experiment: compounds binding KHDRBS1 protein – biochemical, small-molecule microarray, 635 nm fluorescence, primary screen (AID 1125); conditions: higher = more signal;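 further: score merges 667 nm channel intensity with signal to noise over triplicate slides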
[7] = tested on: Chordin-like protein 2 (CHRDL2); experiment: compounds binding chordin-like 2 – biochemical, small-molecule microarray, 635 nm fluorescence, primary screen (AID 1126); conditions: fluorescence 635 nm, higher = more signal;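 further: printed compound slides probed with Chrdl2 protein at 4 µg/mL for 1 h at 4 C; score merges 667 nm emission intensity with signal to noise over three replicate slides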
[8] = molecular target: Concanavalin-A (Canavalia ensiformis) (UniProt P02866); experiment: compounds binding concanavalin A lectin – biochemical, small-molecule microarray, Alexa647 label, 635 nm, artefact control for SMM control protein annotation, primary screen (AID 1127); conditions: ConA-A647 binding fluorescence, higher = more signal;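 further: z combines 667 nm emission intensity with signal-to-noise across three replicate slides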
[9] = compounds binding Alexa647 anti-His antibody – biochemical, small-molecule microarray, 635 nm fluorescence, artefact control for SMM control protein annotation, primary screen (AID 1128); conditions: higher = more signal;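 further: score merges feature fluorescence with signal-to-noise for each printed compound spot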
[10] = tested on: Human papillomavirus type 1a E7 protein (residues 1-88); experiment: HPV1a E7 small-molecule binders, primary screen, biochemical, small-molecule microarray, residues 1-88, 635 nm (AID 1129); conditions: small-molecule microarray binding, fluorescence 635 nm; higher = more signal
[11] = molecular target: Focal adhesion kinase 1 (Homo sapiens) (UniProt Q05397); experiment: PTK2 protein binding on printed compound slides – biochemical, small-molecule microarray, 635/667 nm fluorescence, BSA, DTT, primary screen (AID 1130); conditions: 635 nm fluorescence, higher = more signal;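 further: composite of spot emission at 667 nm and signal to noise over triplicate slides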
[12] = tested on: Fibrinogen (Alexa647-labelled); experiment: Alexa647-fibrinogen binding to printed small molecules – biochemical, small-molecule microarray, 635/667 nm fluorescence, artefact control for SMM control-protein annotation, profiling panel (AID 1131); conditions: fibrinogen-A647 binding fluorescence, higher = more signal;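 further: z-score merges 667 nm fluorescence with per-spot signal-to-noise over triplicate slides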
[13] = molecular target: Follistatin (Homo sapiens) (UniProt P19883); experiment: FST protein binding to printed compounds – biochemical, small-molecule microarray, 635/667 nm fluorescence, primary screen (AID 1132); conditions: 635 nm fluorescence, higher = more signal
[14] = molecular target: Fibroblast growth factor 2 (Homo sapiens) (UniProt P09038); experiment: basic fibroblast growth factor binding to printed compounds – biochemical, small-molecule microarray, 635/667 nm fluorescence, primary screen (AID 1133); conditions: FGF2, fluorescence 635/667, higher = more signal
[15] = JC-1 mitochondrial potential readout, lung cancer cells – cell-based, A549, JC-1 fluorescence, basal, 24 h, 100 nL, profiling panel (AID 1138); conditions: higher = more signal;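 further: A549 lung adenocarcinoma cells under basal conditions with no added stimulus; test concentration not given here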
Lefty1 = Lefty1 protein binding to printed compounds – biochemical, small-molecule microarray, 635/667 nm fluorescence, primary screen (AID 1139); conditions: fluorescence 635/667, higher = more signal
[16] = tested on: wheat germ agglutinin (Triticum aestivum), Alexa647-labelled; experiment: Alexa647-WGA lectin binding to printed small molecules – biochemical, small-molecule microarray, 635/667 nm fluorescence, artefact control for SMM control-protein annotation, profiling panel (AID 1140); conditions: WGA-A647 binding, 635 nm fluorescence, higher = more signal;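 further: score merges 667 nm feature emission with signal to noise over triplicate slides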
[17] = molecular target: Luciferin 4-monooxygenase (Photinus pyralis) (UniProt P08659); experiment: inhibition of purified Photinus pyralis luciferase – biochemical, luminescence, purified enzyme, 2006 set, primary screen (AID 1141); conditions: purified firefly luciferase, SteadyGlo luminescence, 30 min; higher = more signal, called active from +8 up or from −8 down;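 further: cell-free assay with purified firefly luciferase at 100 ng per well in PBS; test concentration not given here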
Luciferin 4-monooxygenase (Photinus pyralis), sequence (P08659 whole entry, looked up): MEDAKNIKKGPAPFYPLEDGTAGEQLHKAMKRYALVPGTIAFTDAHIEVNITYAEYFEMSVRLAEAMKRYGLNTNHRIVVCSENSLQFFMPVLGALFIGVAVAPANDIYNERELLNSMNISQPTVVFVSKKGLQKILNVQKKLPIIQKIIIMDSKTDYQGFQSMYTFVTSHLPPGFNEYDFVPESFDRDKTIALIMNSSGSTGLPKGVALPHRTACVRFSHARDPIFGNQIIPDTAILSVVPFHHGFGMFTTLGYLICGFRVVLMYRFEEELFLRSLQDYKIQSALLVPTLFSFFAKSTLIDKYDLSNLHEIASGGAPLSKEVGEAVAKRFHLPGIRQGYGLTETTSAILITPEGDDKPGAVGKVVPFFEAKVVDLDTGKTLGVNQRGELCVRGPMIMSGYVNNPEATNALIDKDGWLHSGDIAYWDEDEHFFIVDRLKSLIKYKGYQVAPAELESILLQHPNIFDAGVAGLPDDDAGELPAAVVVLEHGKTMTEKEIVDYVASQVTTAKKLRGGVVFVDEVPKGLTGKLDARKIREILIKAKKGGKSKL

Concanavalin-A (Canavalia ensiformis), sequence (P02866 whole entry, looked up): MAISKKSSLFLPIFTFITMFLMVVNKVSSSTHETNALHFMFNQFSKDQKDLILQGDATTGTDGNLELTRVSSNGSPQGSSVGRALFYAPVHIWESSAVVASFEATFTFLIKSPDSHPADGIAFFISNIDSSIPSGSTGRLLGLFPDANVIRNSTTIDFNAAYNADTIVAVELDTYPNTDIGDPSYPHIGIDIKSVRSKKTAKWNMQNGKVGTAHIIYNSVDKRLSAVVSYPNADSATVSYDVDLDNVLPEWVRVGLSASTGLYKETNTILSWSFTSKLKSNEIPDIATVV
Albumin (Bos taurus), sequence (P02769 whole entry, looked up): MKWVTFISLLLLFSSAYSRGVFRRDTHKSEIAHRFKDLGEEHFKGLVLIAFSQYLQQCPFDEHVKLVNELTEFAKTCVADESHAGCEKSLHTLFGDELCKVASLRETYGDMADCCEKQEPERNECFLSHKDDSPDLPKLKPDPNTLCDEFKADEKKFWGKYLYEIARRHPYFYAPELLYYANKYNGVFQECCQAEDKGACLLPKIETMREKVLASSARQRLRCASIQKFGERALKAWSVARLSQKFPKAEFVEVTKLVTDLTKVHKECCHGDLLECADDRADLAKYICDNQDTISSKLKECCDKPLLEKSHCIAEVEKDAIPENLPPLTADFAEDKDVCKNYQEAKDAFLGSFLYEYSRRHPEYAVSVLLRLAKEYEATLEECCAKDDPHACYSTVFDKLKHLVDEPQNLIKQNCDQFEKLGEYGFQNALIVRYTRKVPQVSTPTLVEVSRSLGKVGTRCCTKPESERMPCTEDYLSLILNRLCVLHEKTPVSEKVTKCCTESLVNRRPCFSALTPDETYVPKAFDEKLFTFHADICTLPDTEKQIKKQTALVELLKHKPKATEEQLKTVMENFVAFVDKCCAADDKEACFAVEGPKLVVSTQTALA
Focal adhesion kinase 1 (Homo sapiens), sequence (Q05397 whole entry, looked up): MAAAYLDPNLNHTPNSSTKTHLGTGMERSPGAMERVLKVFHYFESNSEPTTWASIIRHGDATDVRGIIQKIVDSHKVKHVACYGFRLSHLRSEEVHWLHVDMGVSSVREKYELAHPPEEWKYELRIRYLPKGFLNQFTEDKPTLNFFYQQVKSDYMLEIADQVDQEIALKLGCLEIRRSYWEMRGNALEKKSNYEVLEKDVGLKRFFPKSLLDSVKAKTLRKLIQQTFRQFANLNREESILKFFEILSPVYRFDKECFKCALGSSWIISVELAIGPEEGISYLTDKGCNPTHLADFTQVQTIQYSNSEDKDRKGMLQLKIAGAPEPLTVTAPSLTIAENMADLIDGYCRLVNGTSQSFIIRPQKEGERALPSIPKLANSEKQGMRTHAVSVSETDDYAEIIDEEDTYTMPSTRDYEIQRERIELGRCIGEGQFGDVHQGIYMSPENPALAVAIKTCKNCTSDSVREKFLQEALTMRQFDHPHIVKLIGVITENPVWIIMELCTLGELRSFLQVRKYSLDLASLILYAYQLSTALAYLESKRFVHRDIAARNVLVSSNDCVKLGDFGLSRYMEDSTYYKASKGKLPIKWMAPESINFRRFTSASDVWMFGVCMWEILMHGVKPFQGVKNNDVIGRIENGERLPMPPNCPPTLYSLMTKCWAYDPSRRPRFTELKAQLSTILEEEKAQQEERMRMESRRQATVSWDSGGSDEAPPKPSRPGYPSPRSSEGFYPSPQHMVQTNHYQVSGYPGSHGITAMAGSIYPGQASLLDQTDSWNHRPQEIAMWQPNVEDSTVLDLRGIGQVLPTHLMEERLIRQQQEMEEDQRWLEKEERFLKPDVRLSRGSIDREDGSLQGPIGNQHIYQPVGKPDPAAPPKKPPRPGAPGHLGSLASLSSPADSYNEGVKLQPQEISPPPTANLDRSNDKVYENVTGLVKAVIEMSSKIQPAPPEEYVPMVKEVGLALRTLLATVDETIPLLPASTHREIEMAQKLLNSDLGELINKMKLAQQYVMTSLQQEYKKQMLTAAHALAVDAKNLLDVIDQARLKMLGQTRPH
Fibroblast growth factor 2 (Homo sapiens), sequence (P09038 whole entry, looked up): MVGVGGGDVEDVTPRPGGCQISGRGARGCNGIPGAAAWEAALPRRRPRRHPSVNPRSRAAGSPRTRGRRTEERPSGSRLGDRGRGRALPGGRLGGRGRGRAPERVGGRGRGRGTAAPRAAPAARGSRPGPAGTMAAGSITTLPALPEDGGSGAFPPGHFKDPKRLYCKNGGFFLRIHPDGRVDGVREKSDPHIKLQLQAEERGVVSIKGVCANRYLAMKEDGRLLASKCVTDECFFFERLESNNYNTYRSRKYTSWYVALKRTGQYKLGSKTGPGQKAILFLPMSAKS
Follistatin (Homo sapiens), sequence (P19883 whole entry, looked up): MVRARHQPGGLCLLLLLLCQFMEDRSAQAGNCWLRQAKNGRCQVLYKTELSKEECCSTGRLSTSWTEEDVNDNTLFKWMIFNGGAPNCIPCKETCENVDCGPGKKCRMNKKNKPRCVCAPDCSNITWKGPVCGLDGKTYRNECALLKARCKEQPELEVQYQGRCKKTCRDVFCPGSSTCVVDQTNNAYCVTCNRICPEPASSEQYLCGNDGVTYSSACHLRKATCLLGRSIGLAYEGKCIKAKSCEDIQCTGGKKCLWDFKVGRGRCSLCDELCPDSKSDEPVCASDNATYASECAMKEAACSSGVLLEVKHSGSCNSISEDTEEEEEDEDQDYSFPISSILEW

Row | Compound | composite z-score (Albumin (Bos taurus)) | composite Z-score [1] | composite z-score [2] | composite z-score [3] | composite z-score [4] | composite z-score [5] | composite z-score [6] | composite z-score (Sam68 (KHDRBS1)) | composite z-score [7] | composite z-score [8] | composite z-score [9] | composite z-score [10] | composite z-score [11] | composite z-score [12] | composite z-score [13] | composite z-score [14] | z-score [15] | composite z-score (Lefty1) | composite z-score [16] | z-score [17]
1 | C=CCC(OC(C)=O)[C@@H]1[C@@H](N(Cc2ccc(-c3cccc(C(F)(F)F)c3)o2)C(=O)c2ccc(C)cc2)c2cc(OCCCO)ccc2N1C(=O)c1ccc2ccccc2c1 (stereo not given in full) | 0.149 | -0.0045 (inactive) | -0.0377 | -0.14 | 0.151 | 0.387 | -0.0397 | -0.285 | 0.287 | 0.0961 | -0.276 | -0.207 | 0.187 | 0.188 | 0.908 | 0.0013 | 1.23 | 0.398 | -0.0998 | -0.0536 (inactive)
2 | C=CCC(OC(C)=O)[C@@H]1[C@@H](N(Cc2cccc3ccccc23)C(=O)Cc2ccc(OC)cc2)c2cc(OCCCO)ccc2N1C(=O)c1ccc2ccccc2n1 (stereo not given in full) | 0.249 | 0.397 (inactive) | 0.0224 | -0.0515 | 0.189 | 0.979 | 0.449 | 0.404 | 0.173 | -0.212 | -0.115 | -0.0569 | 0.833 | 0.733 | 0.822 | 0.0677 | 0.343 | -0.0766 | 0.174 | 0.565 (inactive)
3 | CN(C)C(=O)[C@@]1(CCS(=O)(=O)c2ccccc2)N=C(c2ccc(OCCCO)cc2)O[C@H]1c1ccccc1 | 1.02 | 1.19 (inactive) | 0.413 | -0.115 | 0.646 | 2.15 | 0.862 | 1.16 | -0.98 | 0.761 | 2.36 | 1.23 | 0.365 | 0.983 | 1.02 | -0.663 | 0.635 | -0.502 | 1.18 | -0.525 (inactive)
4 | CC(C)C[C@@H]1NC(=O)[C@@H]2C[C@H](C(=O)NCCCCCN)[C@H](c3ccc(O)cc3)N2C1=O | 0.85 | -0.285 (inactive) | -0.169 | -0.102 | 0.577 | 1.48 | 0.17 | 1.33 | 0.25 | 1.17 | 0.854 | 1.15 | 0.269 | 0.761 | 1.43 | 1.66 | -0.188 | 1.3 | 0.899 | -0.348 (inactive)
5 | COCCOC(=O)N1C(=O)[C@@]2(c3cc(C#Cc4ccc(OC)cc4)ccc31)[C@H](c1ccc(O)cc1)N1[C@H](c3ccccc3)[C@H](c3ccccc3)OC(=O)[C@H]1[C@@H]2C(=O)N1CCCCCCC1 | 0.802 | -0.182 (inactive) | 0.7 | -0.131 | 0.466 | 2.11 | 0.575 | 0.722 | -0.508 | 0.498 | -1.01 | 1.11 | 0.415 | 0.377 | 1.25 | 0.408 | -0.421 | 0.391 | 0.484 | -0.564 (inactive)
6 | COCCCNC(=O)[C@@]1(Sc2ccc(C)cc2)CC(=O)N(C2CCCCC2)[C@@H]1c1ccc(CO)cc1 | -0.111 | -0.513 (inactive) | -0.337 | -0.12 | 0.71 | 1.62 | 1.21 | -0.281 | -0.975 | -0.305 | 0.624 | -0.454 | 0.647 | -1.08 | -0.441 | -0.511 | -0.227 | -1.63 | -0.361 | 0.545 (inactive)
7 | COc1ccc(CCN2C(=O)[C@@]3(Cc4ccccc42)c2ccccc2C(=O)N(Cc2ccccc2OC)[C@H]3c2ccc(CO)cc2)cc1 | 0.282 | -0.0127 (inactive) | -0.177 | -0.0785 | 0.162 | 0.215 | -0.778 | -0.232 | -0.761 | -0.516 | -0.983 | -1.04 | -0.149 | -1.45 | -1.19 | -0.832 | 0.132 | -1.55 | -0.176 | -0.377 (inactive)
8 | O[C@@H](Cc1ccccc1)[C@@H](/C=C/C1CC1)N(CC#Cc1ccccc1)Cc1cccc(Cl)c1 | -0.22 | 0.889 (inactive) | -0.376 | -0.117 | -0.245 | -0.359 | 0.0449 | -0.117 | -1.21 | -0.403 | -0.156 | -0.429 | -0.0816 | -0.6 | -1.19 | -1.43 | 0.513 | -0.954 | 0.197 | 0.466 (inactive)
9 | O=C1O[C@@H](c2ccccc2)[C@@H](c2ccccc2)N2[C@@H](c3ccc(O)cc3)[C@]3(C(=O)Nc4ccc(C#CC5(O)CCCCCC5)cc43)[C@@H](C(=O)NC[C@H](O)c3ccccc3)[C@H]12 | 0.0697 | 0.2 (inactive) | -0.262 | -0.0984 | 0.547 | 1.05 | 0.632 | 0.686 | -0.703 | 0.221 | 0.326 | 0.899 | 0.551 | 0.151 | -0.538 | -0.322 | -1.31 | -0.218 | 0.297 | 0.27 (inactive)
10 | CC1=C([C@H](O)CCc2ccccc2)[C@H](CO)[C@@H]2C(=O)N(C)C(=O)[C@@H]2C1 | 0.361 | -0.297 (inactive) | 0.0313 | 0.0592 | 0.125 | 0.58 | 0.244 | 0.535 | 0.557 | 0.476 | 0.32 | -0.183 | 0.332 | 0.431 | 0.172 | 0.227 | 1.48 | 0.475 | 0.133 | -1.01 (inactive)
